# According to article PMC4336329 (PLoS ONE, 2015):
# Screen size: about 310,000 compounds; about 14,000 (4.5%) showed an effect of 50% or more. Effects have a minus sign here. This excerpt belongs to a sample that is enriched for strong results.
# Molecular target: human ether-à-go-go-related gene (hERG) potassium channel (human, UniProt Q12809)
# Assay: primary screen, population patch clamp on CHO cells stably expressing hERG; higher = less effect of the substance
# 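Note: peak tail current of the secondary pulse compared with the same well before compound.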
# Sequence of human ether-à-go-go-related gene (hERG) potassium channel (Q12809 whole entry, looked up): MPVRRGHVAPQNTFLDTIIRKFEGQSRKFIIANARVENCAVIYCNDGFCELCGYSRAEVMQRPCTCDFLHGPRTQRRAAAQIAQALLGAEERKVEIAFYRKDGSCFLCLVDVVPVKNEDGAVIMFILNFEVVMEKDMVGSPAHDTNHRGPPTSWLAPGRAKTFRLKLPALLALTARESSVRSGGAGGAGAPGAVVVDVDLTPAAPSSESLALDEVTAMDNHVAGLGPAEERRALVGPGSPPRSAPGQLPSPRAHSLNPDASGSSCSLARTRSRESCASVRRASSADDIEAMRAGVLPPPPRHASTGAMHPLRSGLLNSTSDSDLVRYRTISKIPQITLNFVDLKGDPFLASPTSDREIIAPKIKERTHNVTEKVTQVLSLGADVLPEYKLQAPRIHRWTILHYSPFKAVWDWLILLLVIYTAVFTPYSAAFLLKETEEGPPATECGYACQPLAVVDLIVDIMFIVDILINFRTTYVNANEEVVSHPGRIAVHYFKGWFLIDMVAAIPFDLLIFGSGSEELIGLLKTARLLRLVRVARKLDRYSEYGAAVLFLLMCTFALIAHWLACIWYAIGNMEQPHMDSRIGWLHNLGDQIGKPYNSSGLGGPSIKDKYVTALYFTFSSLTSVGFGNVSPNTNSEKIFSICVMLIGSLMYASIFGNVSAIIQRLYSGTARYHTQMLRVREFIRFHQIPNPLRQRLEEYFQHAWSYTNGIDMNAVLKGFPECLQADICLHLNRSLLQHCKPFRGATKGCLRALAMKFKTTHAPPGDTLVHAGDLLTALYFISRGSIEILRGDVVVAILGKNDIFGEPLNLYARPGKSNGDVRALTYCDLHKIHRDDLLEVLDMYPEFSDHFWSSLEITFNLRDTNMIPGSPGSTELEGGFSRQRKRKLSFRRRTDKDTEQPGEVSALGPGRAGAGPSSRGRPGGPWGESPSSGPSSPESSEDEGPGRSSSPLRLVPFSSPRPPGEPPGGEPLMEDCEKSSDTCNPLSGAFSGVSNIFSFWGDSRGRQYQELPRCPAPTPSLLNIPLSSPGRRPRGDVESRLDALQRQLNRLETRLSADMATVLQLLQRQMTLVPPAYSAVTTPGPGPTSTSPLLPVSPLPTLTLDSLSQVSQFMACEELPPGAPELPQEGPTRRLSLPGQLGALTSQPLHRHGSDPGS
row,Structure (SMILES),"hERG current change (%, negative = inhibition) at 10uM [%]"
1,Fc1ccccc1CNc1ccc(Cl)cc1,-8.14
2,N#Cc1cc(Sc2ccccn2)c([N+](=O)[O-])cc1C#N,-18.9
3,Cn1c(SCC(=O)OC2CCCCC2)nnc1-c1ccco1,0.11
4,S=C(N/N=C/c1ccc2ncccc2c1)Nc1ccccc1,63.6
5,CCOC(=O)c1ccc(NC(=O)c2nc[nH]c2C(=O)NCC(=O)OC(C)(C)C)cc1,19.5
6,CNC(=S)N/N=C/c1ccccc1OCC(=O)O,18.4
7,CC(=O)NCC(=O)N1CCCC(C(=O)c2ccc(-c3ccccc3)c(F)c2)C1 (stereo not drawn),-25.1
8,CCc1ccc2ncc(C(=O)c3ccccc3)c(N3CCOCC3)c2c1,-45.7
9,Cc1ccnc(-n2c(C)cc(/C=C3\C(=O)NC(=S)N(C)C3=O)c2C)c1,12.9
10,CCOC(=O)N1CCC(NC(=O)CC(NS(=O)(=O)c2ccc(Cl)cc2)c2ccco2)CC1 (stereo not drawn),-53
11,CCCCn1c(CCNC(=O)CCC)nc2ccccc21,-7.83
12,CN(Cc1cn(Cc2ccccc2)nc1-c1ccc2c(c1)OCO2)Cc1nccn1C,-32.7
13,CN(C)S(=O)(=O)c1cccc(COC(=O)c2ccc(Cl)cc2O)c1,-7.36
14,CCN1CCCC1CNC(=O)c1cc2ccc(OC)cc2[nH]1 (stereo not drawn),-12.4
15,O=C(CN1CCN(S(=O)(=O)c2ccc(F)cc2)CC1)Nc1ccc(F)cc1F,-60.3
16,CCOc1ccc(C(=O)C2CCN(CC(=O)Nc3nccs3)CC2)cc1,-68.3
17,COc1ccc(C(CNS(=O)(=O)c2ccc(C)cc2)N2CCN(C)CC2)cc1 (stereo not drawn),-45.2
18,CCC(=O)N1CC2(c3ccccc3)CN(C(=O)CC)CC(c3ccccc3)(C1)C2=O,5.6
19,Cc1ccc(C(=O)Nc2nc3ccc(S(C)(=O)=O)cc3s2)o1,-0.566
20,CC1CCCCN1CCNc1nc(=S)[nH]c2ccccc12 (stereo not drawn),-67.5
21,c1ccc(CSc2nnc(-c3cccs3)n2Cc2ccco2)cc1,-46.8
22,O=C(CN1C(=O)c2ccccc2C1=O)NCc1ccncc1,-33.1
23,Cc1cc(OC(C)C(=O)NCCCn2ccnc2)c2c(C)c(C)c(=O)oc2c1 (stereo not drawn),-76.7
24,CCOC(CNC(=O)c1cccn2c(=O)c3cc(Cl)ccc3nc12)OCC,-7.16

row,Structure (SMILES),"hERG current change (%, negative = inhibition) at 10uM [%]"
1,CCc1ccc(NC(=O)CNS(=O)(=O)c2c(C)noc2C)cc1,-2.28
2,CCCCNCCOc1ccccc1-c1ccccc1.O=C(O)C(=O)O,-28.2
3,CC(C(=O)Nc1nc2ccccc2s1)n1cc([N+](=O)[O-])cn1 (stereo not drawn),-69.5
4,O=C(c1ccc(Cl)cc1)C(CN1CCCC1)c1ccccc1 (stereo not drawn),-10.3
5,CC1CCN(S(=O)(=O)c2ccc(NC(=O)[C@@H]3CCCC[C@@H]3C(=O)O)cc2)CC1,9.64
6,CN(C)C1=NC[C@H](Cc2ccccc2)N1CCCC1CCCC1,-71.2
7,O=C(Nc1ccnn1C1CCN(C(=O)Cc2cccc(Cl)c2)CC1)C1CC1,-7.34
8,CN(Cc1ccccc1)C(=O)CCS(=O)(=O)c1cc2c(cc1Cl)NC(=O)CO2,-38.9
9,O=C(CSc1ccc([N+](=O)[O-])cn1)Nc1ccccc1N1CCOCC1,-19.2
10,COc1ccc(/C(C)=N/NC(=O)C(NC(=O)c2ccccc2)c2n[nH]c(=O)c3ccccc23)c(OC)c1 (stereo not drawn),4.11
11,Cc1cc(OCc2cc(C(=O)NCCN3CCCCC3CO)no2)cc(C)c1Cl (stereo not drawn),-65.8
12,COC(=O)/C(=C/N(C)C)C(=O)N1CCN(c2ccc(Cl)c(Cl)c2)CC1,-25
13,Cc1ccccc1-c1nc(CN2CCC(C(=O)N3CCC(C(N)=O)CC3)CC2)c(C)o1,2.7
14,Cc1ccc(NC(=O)COC(=O)CCC(=O)c2ccc(Cl)cc2)cc1S(=O)(=O)N(C)C,-1.5
15,CC1=C/C(=C\C=C(C#N)C#N)N(C)c2ccccc21,9.34
16,CCC(=O)c1ccc(OCC(O)CNCCc2ccc(Cl)cc2)cc1 (stereo not drawn),-72.1
17,CCc1sc(C(=O)N2CCN(CC(=O)Nc3cccc(F)c3)CC2)cc1C,-65
18,CCCCn1c(CN2CCN(c3cccc(Cl)c3)CC2)nc2c1c(=O)[nH]c(=O)n2C,5.59
19,CCn1c(COc2ccccc2C)nc2ccccc21,4.07
20,CC(C)Oc1ccc(S(=O)(=O)N2CCCCC2)cc1NC(=O)C1CSC2(C)CCC(=O)N12 (stereo not drawn),-20.9
21,Brc1ccc(C2Nc3cccc4cccc(c34)N2)s1,7.9
22,Cc1ccc(NC(=O)CCNS(=O)(=O)c2ccc3[nH]c(=O)oc3c2)cc1C,9.43
23,CN(C)S(=O)(=O)N(CC(=O)NCc1ccccc1)c1ccccc1,1.87
24,CC1CCCC(C)N1CC(O)COCc1ccccc1F.Cl (stereo not drawn),13.2

row,Structure (SMILES),"hERG current change (%, negative = inhibition) at 10uM [%]"
1,COC(=O)c1cc(-c2ccc(Br)cc2)on1,8.48
2,C=CCn1c(SCn2nnc3ccccc3c2=O)nnc1-c1ccc(Br)cc1,-62.7
3,COc1cccc(CN(C)CC(=O)Nc2c(C)cccc2C(C)C)c1,-12.2
4,CCN1C(=O)C2(C(C(=O)c3ccc(C)o3)=C(O)C(=O)N2CCCN2CCOCC2)c2ccccc21 (stereo not drawn),0.0517
5,COc1ccc(C/C(N)=N/OC(=O)C(c2ccccc2)c2ccccc2)cc1OC,-14.5
6,CCN(CC)CCNC(=O)CCc1c(C)nc2c(c(C)nn2-c2ccc(C)c(C)c2)c1C,-62.3
7,Cn1cc(C(=O)N2CCCCC2)c2ccccc21,4.66
8,CCOC(=O)C1CCN(Cc2cccc(OCc3ccccc3)c2)CC1.O=C(O)C(=O)O,-43.2
9,CCOC(=O)C1(CCOc2ccccc2)CCN(Cc2ccncc2)CC1,-52
10,CC(C)(C)NC(=O)CSc1nc(O)cc(=O)n1-c1ccccc1F,6.39
11,COc1ccc(C/C(N)=N/OC(=O)c2cccc([N+](=O)[O-])c2)cc1,-44.2
12,CN(CC(O)COc1ccc2ccccc2c1)C1CCCCC1.Cl (stereo not drawn),-45.2
13,CN(C)S(=O)(=O)N1CCC(c2ccc(F)cc2)C(COc2ccc3c(c2)OCO3)C1 (stereo not drawn),10.2
14,Cc1c(O)ccc2c(CN3CCN(CCO)CC3)cc(=O)oc12,3.5
15,O=c1c(NCCc2ccc(Cl)cc2)c(-c2ccccc2)c1=O,5.81
16,CN(C[C@H](Cc1ccccc1)N(C[C@H](Cc1ccccc1)N(CC1(c2ccccc2)CC1)N=O)N=O)N=O.[Na+],12.8
17,O=C(N/C(=C\c1ccccc1Cl)C(=O)N1CCOCC1)c1ccc([N+](=O)[O-])cc1,-66
18,CCOC(=O)C1(CCOc2ccccc2)CCN(Cc2ccc(OCCO)cc2)CC1,-77.9
19,COc1cc(C2(c3ccc(O)c(OC)c3)C(=O)N(C)c3ccc(Br)cc32)ccc1O,-52.6
20,CC(C)(C)n1nnnc1C(c1ccc(F)cc1)N(Cc1ccc(F)cc1)Cc1ccco1 (stereo not drawn),1.97
21,COc1ccc(CN2CCCC(CO)(Cc3ccc(F)cc3)C2)cc1C (stereo not drawn),-47.7
22,N#C/C(=C/c1ccccc1)C(=O)OCC(=O)Nc1ccccc1[N+](=O)[O-],8.46
23,COc1ccc(C(=O)N/C(=C\c2cn(C)c3ccccc23)C(=O)N2CCOCC2)cc1,-10.9
24,CCO[C@@H]1OC(C(=O)N2CCN(Cc3ccccc3)CC2)=C[C@H](c2cn(C(C)=O)c3ccccc23)[C@H]1CCCO,-37.9

row,Structure (SMILES),"hERG current change (%, negative = inhibition) at 10uM [%]"
1,O=C(c1ccc(C(F)(F)F)cc1)C1CCCN(C(=O)c2csnn2)C1 (stereo not drawn),-22.6
2,CCCCN1C(=O)C(=O)N(CC(=O)N2CCN(c3ccccc3)CC2)C1=O,3.67
3,Cc1ccc(NC(=O)CN2CCN(CCN=CC3=C(O)CC(c4ccccc4)CC3=O)CC2)cc1 (stereo not drawn),-67.4
4,COc1ccccc1C(c1nnnn1C(C)C)N1CCN(C(=O)c2ccco2)CC1 (stereo not drawn),1.24
5,CCOc1c(Cl)cc(CNCc2ccccn2)cc1OC.Cl,-18.7
6,CC(C)c1ccc(OCc2nc(-c3ccccn3)no2)c(Br)c1,-10.6
7,O=[N+]([O-])c1cccc(N(CC(O)CN2CCCCC2)S(=O)(=O)c2ccccc2)c1 (stereo not drawn),-43.8
8,Cc1ccc(F)cc1NC(=O)N1CCN(c2ccnc3cc(Cl)ccc23)CC1,-67
9,CC(=O)N/N=C(\C)c1ccc2c(c1)OCCO2,11
10,N#CC1=C(N)OC2=C(C(=O)CC(c3ccco3)C2)C1c1ccc(OCc2c(F)cccc2Cl)cc1 (stereo not drawn),-1.84
11,O=C(CN1CCN(c2ccc(C(F)(F)F)cn2)CC1)NCc1ccc2c(c1)OCO2,-65.3
12,O=C(NCc1cccs1)C1CCN(S(=O)(=O)c2ccc3c(c2)OCCO3)CC1,16.5
13,COc1ccc(S(=O)(=O)N2CCN(C(=O)[C@H](Cc3ccccc3)NC(=O)c3ccco3)CC2)cc1,-28.6
14,C=CCn1c(-c2cccc(OC)c2OC)n[nH]c1=S,-24.3
15,C=C(C)CN1CC[C@]23c4c5ccc(O)c4O[C@H]2c2[nH]c4ccccc4c2C[C@@]3(O)C1C5.Cl.O,4.9
16,N#Cc1ccc(OCC(=O)N2CCN(S(=O)(=O)c3cccs3)CC2)cc1,-72.1
17,Cc1ccc(-c2nc(C#N)c(NCCN3CCCCC3)o2)cc1,-55.8
18,CN(C)S(=O)(=O)c1cc(NC(=O)CN2CCN(c3ccccc3F)CC2)ccc1Cl,5.43
19,O=C(Cn1cc(C(=O)C2CC2)c2ccccc21)Nc1ccc(F)cc1,-20.5
20,CC(=O)N1CCC(N(C(=O)Nc2ccc(C)c(C)c2)C2CCCC2)CC1,-31.2
21,Cn1c(=O)[nH]c(=O)c2c1nc(N1CCN(Cc3ccccc3)CC1)n2CCCc1ccccc1,-31.9
